M1 PAM: positive allosteric modulators of human M1 muscarinic receptor; AID 588819; actives 0.088% (n = 360,000); CHO-K1 hM1, Fluo-8 calcium fluorescence, ACh EC20; 0% = ACh EC20, 100% = maximal ACh; activation, % at 3 µM; in the data active means activation above about 19%, passing the limit was not always enough
Target sequence (P11229 whole entry, looked up): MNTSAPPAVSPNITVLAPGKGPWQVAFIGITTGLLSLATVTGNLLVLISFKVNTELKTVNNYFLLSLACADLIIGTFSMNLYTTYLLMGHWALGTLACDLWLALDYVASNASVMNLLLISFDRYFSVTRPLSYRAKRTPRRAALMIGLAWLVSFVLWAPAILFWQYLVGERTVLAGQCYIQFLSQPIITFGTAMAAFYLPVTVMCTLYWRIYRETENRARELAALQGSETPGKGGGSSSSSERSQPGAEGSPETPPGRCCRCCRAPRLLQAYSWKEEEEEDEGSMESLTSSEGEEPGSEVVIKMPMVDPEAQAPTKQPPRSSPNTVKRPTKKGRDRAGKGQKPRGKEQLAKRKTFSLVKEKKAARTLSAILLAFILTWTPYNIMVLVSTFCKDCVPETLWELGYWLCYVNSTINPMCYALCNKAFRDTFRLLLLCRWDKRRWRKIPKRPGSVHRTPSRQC
CHO-K1 Ca antag: counter-screen for M1 antagonists: effect in parental CHO-K1 cells. ATP-induced calcium, Fluo-8 fluorescence. actives 0.6% (n = 360,000). inhibition, % at 3 µM;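 active means inhibition above a per-plate cutoff, the plate's mean sample inhibition plus 3 SD, cut at about 24% in these data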;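 further: 0% = DMSO plus EC80 ATP and 100% = DMSO alone without ATP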
M1 PAM parental: counter-screen for M1 PAMs: effect in parental CHO-K1 cells | ATP EC20, Fluo-8 calcium fluorescence; 0% at ATP EC20, 100% at ATP max | activation, % at 3 µM | actives 0.02% (n = 360,000) | AID 602247;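 active means activation above the run cutoff, the mean activation of all test compounds plus 3 SD, cut at about 40% in these data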;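 further: peak over basal fluorescence ratio in a 140 s read after ATP addition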
CHRM1 antagonist: human CHRM1 antagonism | actives 1.3% (n = 360,000) | AID 588852 | inhibition, % at 3 µM | CHO-K1 hM1, Fluo-8 calcium fluorescence, ACh EC80 antagonist | P11229;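 active means percent inhibition above its own plate's cutoff, namely the mean of that plate's compound wells plus 3 SD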;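 further: peak over basal fluorescence ratio during 140 s after agonist addition; 0% = ACh EC80 plus DMSO and 100% = DMSO alone without agonist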
M1 ag parental: nonselective activator or artifact in parental CHO-K1 cells; Fluo-8 calcium fluorescence; scaled to maximal ATP response, vehicle zero; actives 0.48% (n = 360,000); activation, % at 3 µM; AID 602248; in the data active means activation above about 15%;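 further: untransfected CHO-K1 host cells lacking M1 receptor as counterscreen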
CHRM1 agonist: human M1 muscarinic receptor agonism; CHO-K1 hM1, Fluo-8 calcium fluorescence, agonist mode; 0% DMSO, 100% acetylcholine EC100; AID 588814; actives 0.33% (n = 360,000); activation, % at 3 µM;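 active means activation above the run's mean compound activation plus 3 SD, cut at about 16% in these data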;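 further: peak over basal fluorescence ratio within a 140 s kinetic read after compound addition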
* = called active by the depositor. This is a sample that favours compounds with a hit; in the whole collection about 2.3% have one here.

SMILES | M1 PAM | CHO-K1 Ca antag | M1 PAM parental | CHRM1 antagonist | M1 ag parental | CHRM1 agonist
CC(C)(C)C1CCC2(CC1)C(C#N)=C(SCC(=O)Nc1ccccc1)NC(=O)C2C#N (stereo not drawn) | -12.3 | 27.3* | -0.6 | 19.5 | 10.5 | 4.7
O=C(Nc1ccccc1)c1cc(C2CCCN(C(=O)C3CC3)C2)on1 (stereo not drawn) | 6.2 | -11.2 | 28.1 | -10.1 | 1.8 | -5.2
CCN(CC)C(=O)C1=C(C)N(Cc2ccccc2)C(=O)C(CC(=O)NC2CC2)C1 (stereo not drawn) | 1.0 | -2.1 | 0.3 | -4.0 | 0.7 | -0.1
C(=C\c1ccccc1)/CN1CCN(C(c2ccccc2)c2nnnn2C2CCCCC2)CC1 (stereo not drawn) | -26.1 | -9.5 | 2.7 | 43.3* | 0.1 | -6.3
C[C@@H](CN1C2=NC[C@H](Cc3ccccc3)N2C[C@H]1Cc1ccc(O)cc1)NC(=O)CCC1CCCCC1 | -36.9 | -7.4 | 6.1 | 40.0* | -0.4 | -13.3
CC(C)c1ccc(NC(=O)C2Cc3c(-c4ccccc4Oc4ccccc4)ccnc3O2)cc1 (stereo not drawn) | -4.0 | -20.3 | 19.5 | 2.8 | 2.1 | -3.2
c1csc(CCNc2ncnc3sc4c(c23)CCC4)c1 | -17.9 | 18.5 | -11.8 | 33.0* | 7.2 | 2.4
CCCCCOCC1CC(C/C(C)=N/NC(N)=O)(C(=O)OCC)C(=O)O1 (stereo not drawn) | -5.0 | -2.8 | 1.2 | 7.0 | 0.2 | -3.5
COc1ccc(CN(C(=O)Cc2c[nH]c3ccccc23)C(C(=O)NC2CCCCC2)c2ccc(C)o2)cc1 (stereo not drawn) | -10.1 | -1.3 | 4.8 | 14.3 | 1.6 | -6.9
O=C(COc1ccc(-c2ccccc2)cc1)NNC(=O)NC1CCCCC1 | -31.0 | -3.6 | -6.2 | 33.1* | 0.8 | -13.9
Cc1ccc(NC(=O)N2CCC(C(=O)c3ccc(F)cc3)CC2)cc1 | 4.8 | -13.4 | -0.7 | -2.0 | 2.8 | -2.9
Cc1cc(C)n(-c2ccccc2C#N)n1 | -0.6 | 25.3* | -15.6 | 3.8 | 5.4 | 4.2
C=CCc1cccc(CNc2cnc3ccccc3c2)c1O | -11.8 | 38.5* | -22.7 | 40.4* | 9.3 | 1.7
O=C(NC1CCN(Cc2ccccc2)CC1)C1CCCN(c2nnc(-n3cccc3)s2)C1 (stereo not drawn) | -7.8 | -11.7 | 19.2 | -3.9 | -0.7 | -12.0
O=C(Nc1nc(-c2ccccc2)cs1)c1ccc(N2CCOCC2)c([N+](=O)[O-])c1 | -17.5 | 25.4* | -1.9 | 36.8 | 12.3 | -0.4
O=C1C(=C(c2ccccc2)N2CCOCC2)Cc2ccccc21 | 5.5 | -17.6 | 33.0 | -13.1 | 0.8 | -4.4
O=C1c2cccc3c(O)ccc(c23)C(=O)N1Cc1ccco1 | -23.0 | 26.1* | -3.9 | 30.3* | 65.3* | 68.2*
CCOc1ccc(NCc2cccn2-c2nnc(N3CCC(C(=O)NCCCN4CCCCC4CC)CC3)s2)cc1 (stereo not drawn) | -23.3 | -14.0 | -1.4 | 88.1* | 0.0 | -5.4
Cc1ccc(NC(=O)c2cc([N+](=O)[O-])ccc2N2CCOCC2)cc1C | 6.8 | 8.4 | -13.1 | -5.4 | -0.3 | -4.8
Cn1c(=O)oc2cc(S(=O)(=O)NCCC(=O)N3CCN(c4ccccc4F)CC3)ccc21 | -3.9 | -2.1 | -7.1 | 11.4 | 2.9 | -4.5
COc1ccc(Br)c(Cn2c(C)c(C(=O)NCc3cccc([N+](=O)[O-])c3)sc2=O)c1 | -30.7 | 15.0 | 1.6 | 88.9* | 1.5 | -10.3
Cc1nn(C(C)C(=O)NCCCN2CCCCCC2)c(=O)c2c1sc1ccccc12 (stereo not drawn) | -21.3 | -20.2 | 27.4 | 55.2* | -0.2 | -5.9
CCCCC1(C(=O)OCC)CC(CSC(=N)N)OC1=O (stereo not drawn) | 7.9 | 7.7 | 5.4 | 3.4 | 19.0* | -9.8
CCSc1nsc(NC(=O)Nc2cccc(F)c2)n1 | -11.9 | 18.5 | 4.7 | 37.7* | 17.8* | 4.3
Cc1ncc(C[n+]2csc(CCOC(=O)C34CC5CC(CC(C5)C3)C4)c2C)c(N)n1 | -17.6 | 2.6 | -3.9 | 8.6 | 0.2 | -15.4
Nc1sc(-c2ccccc2)n[n+]1Cc1cccc2cccnc12 | -24.6 | -4.5 | 7.7 | 65.8* | 8.3 | -3.2

High-throughput results: PubChem, The Scripps Research Institute Molecular Screening Center
